Inconclusive results are not listed. A number with no mark means an inactive call. Calls come from the whole dose curve.
molecular target: Retinoic acid receptor RXR-alpha (Homo sapiens) (UniProt P19793); assay: qHTS assay to identify small molecule agonists of the RXR signaling pathway (AID 1159527); conditions: HEK293T RXRa-UAS-bla, beta-lactamase ratio, 16 h; series mostly up to 76.8 µM; activation: at the top concentration; note: nearly all actives have a fitted effect of over 35% in size
Source text: U.S. Tox21 Program National Center for Advancing Translational Sciences [NCATS] NIH Chemical Genomics Center [NCGC] U.S. Environmental Protection Agency [EPA] National Institutes of Environmental Health Sciences [NIEHS] National Toxicology Program [NTP] U.S. Food and Drug Administration [FDA] Tox21 Assay Overview: The Retinoid X receptor (RXR), a nuclear hormone receptor expressed in liver, spleen, placenta, epidermis, central nervous system. These receptors are able to form homo and heterodimers with other nuclear receptors and due to this heterodimerizing ability, RXR functions as master regulators producing diverse physiological effects. Three subtypes of RXR exist; alpha, beta and gamma. Retinoid X receptor alpha (RXR-alpha) has potential roles in metabolic signaling pathways, skin alopecia, dermal cysts, cardiac development, insulin sensitization etc. Therefore screening environmental chemicals on RXR-alpha signaling can be used for the studies focused on such therapeutic applications. For quantification of RXR-alpha ligands signaling, GeneBLAzer RXR alpha-UAS-bla HEK 293T (Life Technologies, Carlsbad, CA) cells containing a beta-lactamase reporter-gene under control of Retinoid X receptor-alpha response element were used to screen Tox21 10K library.
Tox21 Assay Protocol Summary: RXR-alpha HEK 293T cells were dispensed at 2,000 cells/6 uL of assay medium containing 2% charcoal-stripped FBS using a Multidrop Combi (ThermoFisher Scientific, Waltham, MA) dispenser. The assay was performed in black wall/clear-bottom 1536-well plates (Greiner Bio-One North America Inc. Monroe, NC). 9-cis retinoic acid was used as a positive control in the agonist mode screen. After the assay plates were incubated at 37 C and 5% CO2 for 5 hr, 23 nL of compounds dissolved in DMSO, positive controls or DMSO only were transferred to the assay plate by a Pintool station (Kalypsys, San Diego, CA). The assay plates were incubated at 37 C and 5% CO2 for 16 hr. One uL of LiveBLAzer B/G FRET substrate (Life Technologies) was added using a Flying Reagent Dispenser (Aurora Discovery, San Diego, CA) and the plates were incubated at room temperature for 2 hr. Fluorescence intensity (405 nm excitation, 460/530 nm emission) was measured using an Envision plate reader (PerkinElmer, Shelton, CT).
% is set by controls: 0 for no effect and ±100 for the full control effect.

Chain of Retinoic acid receptor RXR-alpha (Homo sapiens) (P19793 whole entry, looked up): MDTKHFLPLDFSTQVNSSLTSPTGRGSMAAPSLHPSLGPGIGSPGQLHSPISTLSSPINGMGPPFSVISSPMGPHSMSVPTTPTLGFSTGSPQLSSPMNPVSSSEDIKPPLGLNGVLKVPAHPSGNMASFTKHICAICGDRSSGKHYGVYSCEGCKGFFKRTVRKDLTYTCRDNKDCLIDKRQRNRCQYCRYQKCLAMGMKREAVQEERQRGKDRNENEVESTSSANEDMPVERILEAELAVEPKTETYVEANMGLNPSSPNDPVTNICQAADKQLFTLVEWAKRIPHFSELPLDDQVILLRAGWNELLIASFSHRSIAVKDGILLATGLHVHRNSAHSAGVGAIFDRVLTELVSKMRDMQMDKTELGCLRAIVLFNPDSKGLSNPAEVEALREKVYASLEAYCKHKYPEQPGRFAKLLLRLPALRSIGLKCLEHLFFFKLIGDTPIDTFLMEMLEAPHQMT

Row | Compound | activation
1 | COC(=O)[C@@H](N)CCCN/C(N)=N/[N+](=O)[O-] | 8.8% [at 35.3 µM]
2 | C/C=C/CC#N | -0.458%
3 | Cc1ccc2cc(C)ccc2c1 | 7.26%
4 | BrCCc1ccccc1 | -7.88%
5 | CCOc1cc(OP(=S)(OC)OC)nc(CC)n1 | -5.91%
6 | CCN(CCO)CCO | 0.213%
7 | CN=CNc1ccc(C)cc1C | 9.62%
8 | O=C(Cl)c1ccccc1 | 0.926%
9 | CCCC[N+](=O)[O-] | 3.71%
10 | CCC(C)C(C)(COC(N)=O)COC(N)=O (stereo not given) | 2.61% [at 35.3 µM]
11 | CC(C)(N)Cc1ccc(Cl)cc1 | 2.1% [at 35.3 µM]
12 | N#CN | -6.48% [at 200 µM]
13 | CCN[C@H](C)Cc1cccc(C(F)(F)F)c1 | 8.79%
14 | CCCCCCC1CCOC1=O (stereo not given) | 8.31%
15 | O=C1C2CC=CCC2C(=O)N1SC(Cl)(Cl)Cl (stereo not given) | -10.3%
16 | C(COCC1CO1)OCC1CO1 (stereo not given) | -19.1%
17 | O=c1[nH]c2ccccc2o1 | -8.77%
18 | C[C@@H](N)[C@@H](O)c1ccccc1 | -1.1% [at 35.3 µM]
19 | CCC(C(N)=O)N1CCCC1=O (stereo not given) | 2.23% [at 35.3 µM]
20 | CCOC(=O)c1ncn2c1CN(C)C(=O)c1c(I)cccc1-2 | 7.06% [at 35.3 µM]

Row | Compound | activation
21 | OCC(Cl)CCl (stereo not given) | 10.5%
22 | CCOC(=O)COc1ccc(Cl)cc1Cl | 4.6%
23 | CCOP(=O)(CN(CCO)CCO)OCC | 6.79%
24 | COC1=CC(=O)O[C@@H](/C=C/c2ccccc2)C1 | 0.781%
25 | COC[C@@H](NC(C)=O)C(=O)NCc1ccccc1 | 1.03% [at 35.3 µM]
26 | O=C(Cl)CCl | -6.62%
27 | OP(O)c1ccccc1 | 0.265%
28 | CCC(CC)(CNC(=O)CCCO)c1cccc(OC)c1 | 2.93% [at 35.3 µM]
29 | CCOP(=S)(OCC)Oc1ccc(Cl)cc1Cl | -0.778%
30 | CCOC(=O)Nc1cccc(OC(=O)Nc2ccccc2)c1 | -4.03%
31 | C=CC=O | 0.772%
32 | CN1C(=O)COc2c(C(=O)NC3CN4CCC3CC4)cc(Cl)cc21 (stereo not given) | 10% [at 35.3 µM]
33 | O=P(O)(O)c1ccccc1 | -1.21%
34 | Cc1ccc(-c2nc3ccc(C)cn3c2CC(=O)N(C)C)cc1 | 1.81% [at 35.3 µM]
35 | CN(C)C(=O)Oc1cc(OC(=O)N(C)C)cc(C(O)CNC(C)(C)C)c1 (stereo not given) | 6.35% [at 35.3 µM]
36 | CNC(=O)O/N=C(/CSC)C(C)(C)C | 0.387%
37 | C[C@H](N)C(=O)c1ccccc1 | 6.59%
38 | CC(C)(O)C(Cl)(Cl)Cl | 2.77% [at 35.3 µM]
39 | CCC1(c2ccccc2)CCC(=O)NC1=O (stereo not given) | 1.12% [at 35.3 µM]
40 | O=c1[nH]oc2c1CCNC2 | -0.429% [at 35.3 µM]

Reference: PubChem BioAssay (Tox21)
